# Where “and” joins values, the source holds several entries; their conditions need not be identical. Equal entries are not always repeated.
# How the values were obtained:
# [1] = target: Bromodomain-containing protein 4 (Homo sapiens) (UniProt O60885); conditions: Compound concentration 10.0 uM, Protein concentration 2.0 uM
# [2] = target: T1, Transcription intermediary factor 1-alpha (Homo sapiens) (UniProt O15164); conditions: Compound concentration 10.0 uM, Protein concentration 2.0 uM
# T1 sequence (whole entry): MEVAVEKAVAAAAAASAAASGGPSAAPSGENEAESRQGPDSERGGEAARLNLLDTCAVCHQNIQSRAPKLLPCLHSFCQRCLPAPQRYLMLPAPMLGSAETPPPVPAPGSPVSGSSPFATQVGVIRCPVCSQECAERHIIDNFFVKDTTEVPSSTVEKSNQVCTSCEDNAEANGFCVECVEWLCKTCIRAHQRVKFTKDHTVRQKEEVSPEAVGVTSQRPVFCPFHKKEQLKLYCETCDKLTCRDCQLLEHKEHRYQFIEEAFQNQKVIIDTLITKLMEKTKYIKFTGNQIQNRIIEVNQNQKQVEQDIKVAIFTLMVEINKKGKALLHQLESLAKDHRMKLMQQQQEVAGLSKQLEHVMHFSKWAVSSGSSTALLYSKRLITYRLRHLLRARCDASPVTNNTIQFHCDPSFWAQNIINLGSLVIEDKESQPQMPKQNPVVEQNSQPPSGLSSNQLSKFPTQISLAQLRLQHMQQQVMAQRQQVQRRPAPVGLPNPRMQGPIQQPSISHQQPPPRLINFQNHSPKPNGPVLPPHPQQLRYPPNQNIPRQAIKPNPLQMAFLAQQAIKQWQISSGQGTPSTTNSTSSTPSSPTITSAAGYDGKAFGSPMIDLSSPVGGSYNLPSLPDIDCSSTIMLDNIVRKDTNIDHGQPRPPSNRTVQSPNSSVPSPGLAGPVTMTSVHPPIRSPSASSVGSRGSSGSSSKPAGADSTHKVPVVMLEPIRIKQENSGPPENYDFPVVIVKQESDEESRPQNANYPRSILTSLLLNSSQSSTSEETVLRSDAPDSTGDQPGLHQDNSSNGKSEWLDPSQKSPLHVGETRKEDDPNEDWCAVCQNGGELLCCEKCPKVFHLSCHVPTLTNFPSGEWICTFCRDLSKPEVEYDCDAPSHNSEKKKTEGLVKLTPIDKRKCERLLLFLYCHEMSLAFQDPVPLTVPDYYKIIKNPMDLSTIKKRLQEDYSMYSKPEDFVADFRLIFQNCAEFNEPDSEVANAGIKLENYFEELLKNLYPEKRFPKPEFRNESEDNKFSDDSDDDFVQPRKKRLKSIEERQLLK
smiles,measurement,setting,value
CCC(=O)N1CCOc2c(cc(-c3ccc(OC)c(OC)c3)cc2OC[C@H]2CCCN(C)C2)C1,ΔTm,[1],2.08 °C and 2.81 °C
same,ΔTm,[2],1.25 °C

# Source: ChEMBL document CHEMBL4649985, “Generation of a Selective Small Molecule Inhibitor of the CBP/p300 Bromodomain for Leukemia Therapy” (Cancer Res, 2015)
